From PubChem BioAssay AID1159580 (chemical genetic matrix, 2015)
“And” between values parts separate entries of the source, which are not always exact repeats. Equal entries are not always repeated. About 2,000 (36%) of roughly 5,500 compounds were called active. Another 18% or so got no clear call; they are omitted. No stated cut-off is given here; in the data, active means normalized growth mostly below about 0.91 (no sharp cut-off); inconclusive means no clear call, values can overlap the other calls; inactive means mostly above about 0.92. The list shows a part of the results.

Assay: chemical genetic growth profiling, strain panel (AID 1159580);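 further: tested at 20 µM; growth read once vehicle control cultures reached saturation at 30 °C; 1 = growth at the plate median or of vehicle wells; lower values mean less growth of the strain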
Details: S. cerevisiae deletion strains, growth OD

Measured: normalized growth

COC(=O)[C@H]1[C@H]2C[C@H]3c4[nH]c5cc(OC)ccc5c4CCN3C[C@H]2C[C@@H](OC(=O)c2cc(OC)c(OC)c(OC)c2)[C@@H]1OC
inactive: locus YAL021C, strain ccr4, hits give low values 0.989 | locus YAL026C, strain drs2, hits give low values 1.02 | locus YAL030W, strain snc1, hits give low values 1.01 | locus YBL061C, strain skt5, hits give low values 1.02 | locus YBR009C, strain hhf1, hits give low values 0.996 | locus YBR021W, strain FUR4, hits give low values 0.998 | locus YBR023C, strain chs3, hits give low values 1.01 | locus YBR171W, strain sec66, hits give low values 1.02 | locus YBR229C, strain ROT2, hits give low values 1 | locus YBR231C, strain swc5, hits give low values 1.01 | locus YBR279W, strain paf1, hits give low values 1.01 | locus YCL011C, strain gbp2, hits give low values 1.01 | locus YCL016C, strain dcc1, hits give low values 1.01 | locus YCL029C, strain bik1, hits give low values 0.971 | locus YCL061C, strain MRC1, hits give low values 1.01 | locus YCL069W, strain vba3, hits give low values 1.01 | locus YCR088W, strain abp1, hits give low values 1.01 | locus YDL005C, strain med2, hits give low values 1.01 | locus YDL035C, strain GPR1, hits give low values 1.05 | locus YDL040C, strain nat1, hits give low values 1.01 | locus YDL074C, strain BRE1, hits give low values 0.976 | locus YDL101C, strain DUN1, hits give low values 0.986 | locus YDL185W, strain tfp1, hits give low values 0.966 | locus YDL192W, strain arf1, hits give low values 1.02 | locus YDR001C, strain nth1, hits give low values 1.01 | locus YDR069C, strain doa4, hits give low values 1 | locus YDR101C, strain arx1, hits give low values 0.977 | locus YDR137W, strain rgp1, hits give low values 1.03 | locus YDR159W, strain sac3, hits give low values 1.02 | locus YDR162C, strain NBP2, hits give low values 1.02 | locus YDR195W, strain ref2 1 | locus YDR297W, strain sur2, hits give low values 1.01 | locus YDR318W, strain mcm21, hits give low values 0.992 | locus YDR334W, strain swr1, hits give low values 1.02 | locus YDR335W, strain msn5, hits give low values 1.02 | locus YDR388W, hits give low values 0.983 | locus YDR392W, strain spt3, hits give low values 0.925 | locus YDR502C, strain sam2, hits give low values 0.929 | locus YEL003W, strain gim4, hits give low values 1.02 | locus YEL037C, strain rad23, hits give low values 1.02 | locus YEL061C, strain CIN8 (second series), hits give low values 1.01 | locus YEL061C, strain CIN8, hits give low values 1 | locus YER015W, strain faa2, hits give low values 1 | locus YER016W, strain bim1, hits give low values 1.01 | locus YER110C, hits give low values 0.975 | locus YER111C, strain swi4, hits give low values 1.01 | locus YER155C, strain BEM2 (second series), hits give low values 0.975 | locus YER155C, strain BEM2, hits give low values 1 | locus YER167W, strain BCK2, hits give low values 1.01 | locus YFR010W, strain ubp6, hits give low values 1.01 | locus YGL078C, strain dbp3, hits give low values 1.02 | locus YGL086W, strain mad1, hits give low values 0.999 | locus YGL167C, strain pmr1, hits give low values 1.02 | locus YGL173C, strain kem1, hits give low values 1.02 | locus YGL227W, strain vid30, hits give low values 1.01 | locus YGL240W, strain doc1, hits give low values 0.997 | locus YGL248W, strain PDE1, hits give low values 0.987 | locus YGL253W, strain hxk2, hits give low values 1.02 | locus YGR135W, strain pre9, hits give low values 1 | locus YGR252W, strain gcn5, hits give low values 1.06 | locus YHR013C, strain ard1, hits give low values 0.995 | locus YHR027C, strain rpn1, hits give low values 1.02 | locus YHR030C, strain SLT2, hits give low values 1.01 and 0.978 | locus YHR079C, strain IRE1 (second series), hits give low values 0.982 | locus YHR079C, strain IRE1, hits give low values 0.968 | locus YHR094C, strain hxt1, hits give low values 0.993 | locus YHR129C, strain ARP1, hits give low values 1 | locus YHR142W, strain chs7, hits give low values 1.01 | locus YHR200W, strain rpn10, hits give low values 0.992 | locus YIL066C, strain RNR3, hits give low values 1.01 | locus YIL073C, strain SPO22, hits give low values 0.923 | locus YIL125W, strain kgd1, hits give low values 1.02 | locus YIR030C, strain dcg1, hits give low values 0.994 | locus YJL092W, strain hpr5, hits give low values 1.01 | locus YJL095W, strain BCK1 (second series), hits give low values 1.01 | locus YJL095W, strain BCK1, hits give low values 0.958 and 0.964 | locus YJL115W, strain asf1, hits give low values 1.01 | locus YJL129C, strain trk1, hits give low values 1 | locus YJL134W, strain LCB3, hits give low values 0.996 | locus YJL154C, strain vps35, hits give low values 1 | locus YJL164C, strain tpk1, hits give low values 1 | locus YJL166W, strain qcr8, hits give low values 0.987 | locus YJL168C, strain set2, hits give low values 0.991 | locus YJL187C, strain SWE1 (second series), hits give low values 0.979 | locus YJL187C, strain SWE1, hits give low values 1.01 | locus YJR043C, strain POL32, hits give low values 1.07 | locus YJR066W, strain TOR1, hits give low values 0.92 | locus YJR075W, strain HOC1, hits give low values 0.982
